# MEKK2 mut-MEK5: signal of MEK5 binding to mutant human MEKK2 PB1 domain. bead flow cytometry, Alexa488-MEK5 binding to MEKK2 mutant. percent response, % at 10 µM. 290,000 compounds, 0.35% hits. AID 1530; in the data active = percent response above about 24%, passing the limit was not always enough
# CHT inh: inhibits the human high affinity choline transporter; Q9GZV3; CHT-expressing cells, membrane potential dye, choline response; active compounds read low; B-score at 10 µM; 310,000 compounds, 0.86% hits; AID 488975;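 active = B-score over 3 SD under the library average, and starting fluorescence ratio not unusually high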;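 also: choline stimulus applied at its EC90 after an EC20 pre-addition; B-score computed on integrated fluorescence ratio after choline addition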
# Mot1-301 SUMO: inhibitors of SUMOylation pathway: yeast Mot1-301 growth rescue | S. cerevisiae Mot1-301 growth rescue, ATP luminescence, 38.5C; percent above DMSO median, 100 means doubled | growth rescue, % at 18.8 µM | 320,000 compounds, 1% hits;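 active = every valid replicate shows activation above 250% relative to neutral control wells; inactive = the rest, any valid replicate at or below 250%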;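 also: OY570 slx delta 5 strain wells were the positive control but not used for scaling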
# MEKK3 PB1 HTS: modulators (inhibitors or enhancers) of MEK5 binding to human MEKK3 PB1 domain; bead-based flow cytometry, Alexa488-MEK5 binding to MEKK3; actives lie on both sides; 0 = blocked by unlabeled MEK5, 100 = vehicle; Q99759; 290,000 compounds, 1.4% hits; binding response (% of control), % at 10 µM;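 active = binding response more than 3 SD above or below the average of its plate-row segment, actives on both sides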;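 also: Alexa488 bead fluorescence after subtracting the streptavidin-only scavenger bead signal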
# Target sequence (Q99759 whole entry, looked up, the tested form may be a part): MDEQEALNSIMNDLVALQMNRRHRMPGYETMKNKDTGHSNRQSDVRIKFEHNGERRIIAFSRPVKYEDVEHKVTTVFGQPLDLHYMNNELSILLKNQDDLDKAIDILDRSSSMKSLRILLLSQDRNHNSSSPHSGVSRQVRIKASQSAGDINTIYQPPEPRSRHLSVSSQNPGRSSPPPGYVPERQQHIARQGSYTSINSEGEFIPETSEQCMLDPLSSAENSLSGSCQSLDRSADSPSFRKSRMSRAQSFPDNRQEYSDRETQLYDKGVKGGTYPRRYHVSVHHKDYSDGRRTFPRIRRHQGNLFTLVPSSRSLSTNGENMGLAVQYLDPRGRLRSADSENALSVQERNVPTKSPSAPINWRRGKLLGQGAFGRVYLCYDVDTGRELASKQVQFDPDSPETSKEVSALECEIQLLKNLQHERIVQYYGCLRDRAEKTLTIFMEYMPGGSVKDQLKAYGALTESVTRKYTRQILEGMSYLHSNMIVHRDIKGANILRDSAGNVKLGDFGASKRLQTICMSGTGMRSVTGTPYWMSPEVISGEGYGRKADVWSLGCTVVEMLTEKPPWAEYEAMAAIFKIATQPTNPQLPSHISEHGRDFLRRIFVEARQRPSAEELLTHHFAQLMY
# MEKK2wt PB1 HTS: raises or lowers MEK5 binding to wildtype human MEKK2 PB1 domain; bead flow cytometry, Alexa488-MEK5 binding to MEKK2 WT; actives lie on both sides; binding response (% of control), % at 10 µM; 290,000 compounds, 1.1% hits; AID 1531; in the data active = binding response below about 67% or above about 130%
# CHT PAM: allosterically activates the human high affinity choline transporter; Q9GZV3; CHT-expressing cells, membrane potential dye, choline EC20; active compounds read high; LV-AA mutant CHT in HEK293 cells; B-score at 10 µM; 310,000 compounds, 0.49% hits;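 active = initial fluorescence not abnormally high and integrated response B-score, plate-corrected, over 3 SD above library mean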
# An asterisk follows results filed as active; i = inactive; · = no result given; ! = not active in a repeat; [ ] = remark or other dose. Rows were chosen to be rich in hits. Some 4.1% of all compounds tested hit in one or more screens of this group.
SMILES,MEKK2 mut-MEK5,CHT inh,Mot1-301 SUMO,MEKK3 PB1 HTS,MEKK2wt PB1 HTS,CHT PAM
COc1ccc2c(c1)C(SCC(=O)NCCc1ccccc1)CC(C)(C)O2 (centres undefined),-6,-6.4*,-19,79,86,i
CC(C(O)c1ccc(O)cc1)N1CCC(Cc2ccccc2)CC1 (centres undefined),5,i,333*!,112,119,i
COc1ccc(C(=O)C(CN2CCOCC2)c2ccccc2)cc1 (centres undefined),5,i,314,105,101,i
Cc1ccc(C(C)C)c(OCC#CCN2CCOCC2)c1,2,i,0,103,103,i
Cc1ccccc1NS(=O)(=O)c1ccc(OCC(=O)NCc2cccnc2)cc1,7,i,385*,100,116,i
CCN(CC)c1ccc2c(Cl)c(Br)c(=O)oc2c1,-2,i,8,90,-27*,i
CCCCCN(C(=O)CCC(=O)OC(C)C(=O)Nc1cccc(C#N)c1)c1c(N)n(CCCC)c(=O)[nH]c1=O (centres undefined),·,i,303*,·,·,i
Cc1ccc(S(=O)(=O)N(C)Cc2ccccc2)cc1C(=O)N1CCCCC1,-6,i,336*,98,95,i
COc1ccc(C(=O)OCC(N)=O)cc1[N+](=O)[O-],5,i,-3,107,108,i
CCN(CC)c1ccc(/C=C(\C#N)c2nc(-c3cccs3)c(NC(C)=O)s2)cc1,517*,·,·,104,290*,·
Oc1ccccc1-c1cc(-c2ccccc2)n[nH]1,·,·,338*,·,·,·
O=C(COC(=O)c1ccc2c(c1)OCCO2)Nc1cc(Cl)ccc1Cl,3,i,321*,106,103,i
CCCCc1ccc(/C=C(\C#N)C(N)=S)s1,5,·,·,108,5.0*,·
COc1ccc(NC(=O)C2CCCN2S(=O)(=O)c2cccs2)c([N+](=O)[O-])c1 (centres undefined),·,i,211,·,·,i
O=C(O)CCC(=O)Nc1ccc(Cc2ccc(NC(=O)CCC(=O)O)c(O)c2)cc1O,4,i,i,111,107,i
O=C(CN1CCN(c2ccc(O)cc2)CC1)Nc1cc([N+](=O)[O-])ccc1Cl,19,i,-2,96,15*,i
CC1CCN(CCCNC(=O)c2cn(C)c3ccc(S(=O)(=O)N4CCCC4)cc3c2=O)CC1,-2,i,-7,92,101,6.8*
Cc1ccnc(NC(=O)Cc2ccc([N+](=O)[O-])cc2)c1,-5,i,364*,82,93,i
CCc1ccc(CNC(=O)c2ccc(OC)c(OC3CCN(C(C)C)CC3)c2)nc1,7,-9.6*,19,102,113,i
CC(C)COP(=O)(CNC(=O)CN1C(=O)c2ccccc2S1(=O)=O)OCC(C)C,-1,i,-3,95,96,i
O=C(Nc1cccnc1)c1cccnc1Cl,1,i,339*,104,99,i
Cc1ccc(NC(=O)COC(=O)Cc2ccsc2)cc1S(=O)(=O)N(C)C,-20,i,-2,85,83,i
Cc1cc(C)c(S(=O)(=O)Nc2ccc(OCC(=O)O)cc2)c(C)c1,2,i,-27,101,103,i
COc1cccc(C(=O)Nc2nc(-c3ccc(S(=O)(=O)N4CCOCC4)cc3)cs2)c1,-4,i,255*,97,96,i
COc1ccc(OC(=O)c2ccc(OC)c(S(=O)(=O)N3CCOCC3)c2)cc1,5,i,-11,104,108,i
SMILES,MEKK2 mut-MEK5,CHT inh,Mot1-301 SUMO,MEKK3 PB1 HTS,MEKK2wt PB1 HTS,CHT PAM
Cc1[nH]c2ccccc2c1/C=N/NC(=O)c1ccccc1,2,i,-7,103,103,i
CN(C)/C=N/N(C)c1ncccc1[N+](=O)[O-],-5,i,0,93,91,i
N=C1S/C(=C\c2cccc3ccccc23)C(=O)N1c1ccc(F)cc1,0,i,-2,144*,102,i
O=C(CCCN1CCN(c2ccccn2)CC1)c1ccc(F)cc1,·,i,351*,·,·,i
CN1CCN(C(=O)CCN2C(=O)/C(=C\c3ccccc3F)SC2=S)CC1,7,i,-5,100,107,i
Cc1[nH]c2ccccc2c1C(O)CN1CCN(c2cccc(C(F)(F)F)c2)CC1 (centres undefined),8,-8.7*,·,108,125,i
Cc1ccc(-c2csc(/C(C#N)=C(\O)CCl)n2)cc1,-2,·,·,105,104,·
O=C(Nc1ccc2nc3n(c(=O)c2c1)CCCC3)c1cc([N+](=O)[O-])ccc1F,-1,i,-13,100,97,i
O=C(c1ccc(Cl)cc1)c1c[nH]c(C(=O)C(Cl)(Cl)Cl)c1,4,i,62,102,100,i
CN(C)S(=O)(=O)c1ccc(C(=O)OCC(=O)Nc2sc3c(c2C#N)CCCCC3)cc1,3,i,-2,108,103,i
COCCCNc1nc(-c2ccc(Cl)cc2)nc2ccccc12,5,i,16,112,117,i
C/C(=N\Nc1ccc([N+](=O)[O-])cc1)c1ccc(O)cc1,-2,i,337*,99,102,i
O=C(Cc1ccccc1)N/N=C/c1cc(Br)cc(Cl)c1O,-3,i,358*,102,97,i
Cc1cccc(NC(=O)C2CC(O)CN2C(=O)OCc2ccccc2)c1 (centres undefined),-2,i,2,93,94,i
CC1CCN(Cc2c(O)ccc3c(=O)c(-c4nc5ccccc5s4)c(N)oc23)CC1,7,i,10,109,120,i
O=C(Nc1ccc([N+](=O)[O-])cn1)C1CCCCC1,1,i,10,108,110,i
COc1cc(/C=C2/C(=O)NN(c3ccc(F)cc3)C2=O)cc(Cl)c1O,0,-4.9*,-1,101,101,i
Cc1ccc(NC(=S)N(CCCN2CCCC2)Cc2cccn2Cc2ccc(Cl)cc2)cc1C,74*,i,-14,108,228*,i
O=c1cc(N2CCOCC2)cnn1-c1ccccc1,1,i,-14,101,98,i
CCCN1CCN(CCCNC(=O)CCCn2nc(C)c3sc4ccccc4c3c2=O)CC1,4,i,352*,101,109,i
CC(C)(C)OC(=O)C[C@@H]1C/C=C\C[C@@H](CC(=O)NCCO)C(=O)NC[C@@H](c2ccccc2)OC1=O,·,·,-11,·,·,·
COc1cc(/C=N/n2cc(-c3ccccc3)[nH]c2=S)cc(OC)c1O,4,i,540*,100,99,i

# From PubChem
